# Assay results taken from PubChem BioAssay AID1345085 (National Center for Advancing Translational Sciences (NCATS), 2018).
# Inconclusive results are not listed. Values without a mark were called inactive. The source made the active and inactive calls. Calls follow the shape of the dose curve; as a rule, active = well fitted cell-killing curve with a large enough effect; inconclusive = small, poorly fitted or top-dose-only effect, or effect the other way; inactive = no such curve, though single readings can be large or run the other way.
# Test system: CAOV3
# Experiment: Confirmatory qHTS for gynecologic anti-cancer compounds from libraries of approved drugs and bioactive compounds; also: nearly all actives have a fitted effect of over 55% in size
# Details: gynecologic cancer cell panel viability, ATPlite luminescence, 48 h; series mostly up to 57.6 µM; activity change, negative = viability loss: at the top concentration
# Procedure, shortened: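 Cells (1,000/well) plated 16 h, then exposed 48 h at 37 °C to 11 concentrations (1:3) from 57.5 uM to 0.977 nM. Viability by ATPlite luminescence after 15 min; IC50 derived, with HEK 293T used for selectivity index.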
# % is scaled to controls: 0 for no effect and ±100 for the full control effect; potency is read from the fitted curve at half-maximal effect.
SMILES,Potency,"activity change, negative = viability loss"
CCOc1cc2ncc(C#N)c(Nc3ccc(F)c(Cl)c3)c2cc1NC(=O)/C=C/CN(C)C,19.3 µM (active),
CCN(CC)CCNC(=O)c1c(C)[nH]c(/C=C2\C(=O)Nc3ccc(F)cc32)c1C,15.8 µM (active),
Cc1csc(NC(=O)c2sc3nc4c(c(C(F)(F)F)c3c2N)CCC4)n1,1.72 µM (active),
COC(C(=O)N1Cc2[nH]nc(NC(=O)c3ccc(N4CCN(C)CC4)cc3)c2C1)c1ccccc1 (centres undefined),1.53 µM (active),
CC(C)c1nn(-c2c(Cl)cccc2Cl)c2nc(Cc3ccc(OCCO)cc3)[nH]c(=O)c12,,-3.9%
FC(F)(F)c1ccc(/C=C/c2nc(COc3ccc(CCCCn4ccnn4)cc3)co2)cc1,,-31%
Cc1nc(Nc2ncc(C(=O)Nc3c(C)cccc3Cl)s2)cc(N2CCN(CCO)CC2)n1,24.3 µM (active),
CC(C)C[C@H](NC(=O)[C@H](CCc1ccccc1)NC(=O)CN1CCOCC1)C(=O)N[C@@H](Cc1ccccc1)C(=O)N[C@@H](CC(C)C)C(=O)[C@@]1(C)CO1,3.06 µM (active),
CNc1nccc(-c2cccnc2Oc2cc(C(=O)Nc3cccc(C(F)(F)F)c3)ccc2C)n1,24.3 µM (active),
COc1cc2c(NC3CCN(C(C)C)CC3)nc(C3CCCCC3)nc2cc1OCCCN1CCCC1,8.63 µM (active),
Cn1cnc2c(F)c(Nc3ccc(Br)cc3F)c(C(=O)NOCCO)cc21,,9.19%
COc1ccc2c(c1OC)C(=O)O[C@@H]2[C@H]1c2c(cc3c(c2OC)OCO3)CCN1C,,12.3%
Cc1cc(C2CCCCC2)n(O)c(=O)c1,12.5 µM (active),
Cc1cc(Nc2nc(N[C@@H](C)c3ncc(F)cn3)ncc2Cl)n[nH]1,7.69 µM (active),
COc1cc(C(=O)N2CCC(N3CCN(C)CC3)CC2)ccc1Nc1ncc2c(n1)N(C)c1ccccc1C(=O)N2C,10.9 µM (active),
Cc1cc(SCc2sc(-c3ccc(C(F)(F)F)cc3)nc2C)ccc1OCC(=O)O,,6.68%
CC(C)Oc1ccc(C(=O)NC(CNC(=O)CN(C)C)Cc2ccc(-c3cn4cccc(C(C)O)c4n3)cc2)cc1Cl (centres undefined),,-17.3%

SMILES,Potency,"activity change, negative = viability loss"
COc1ccc2c(c1)c(CC(=O)O)c(C)n2C(=O)c1ccc(Cl)cc1,,11.3%
O=C(/C=C/c1cccc(S(=O)(=O)Nc2ccccc2)c1)NO,10.6 µM (active),
O=C1c2c(O)ccc(O)c2C(=O)c2c(NCCNCCO)ccc(NCCNCCO)c21,3.85 µM (active),
Cn1cc(-c2[nH]c3cc(NC(=O)[C@H](N)C4CCCCC4)cc4c3c2C=NNC4=O)cn1,3.85 µM (active),
CN(C)CCC(CSc1ccccc1)Nc1ccc(S(=O)(=O)NC(=O)c2ccc(N3CCN(Cc4ccccc4-c4ccc(Cl)cc4)CC3)cc2)cc1[N+](=O)[O-] (centres undefined),9.68 µM (active),
Cc1cc(CN2CCN(c3c(Br)cnc4nc(-c5ccc(N6CCN(C)CC6)cc5)[nH]c34)CC2)no1,13.7 µM (active),
O=c1[nH]c(=O)n([C@H]2C[C@H](O)[C@@H](CO)O2)cc1Br,,21.2%
CN1CCN(Cc2ccc(NC(=O)Nc3ccc(Oc4cc(NC(=O)C5CC5)ncn4)cc3)cc2C(F)(F)F)CC1,13.7 µM (active),
COc1ccc(-c2cc3nccn3c(Nc3ncccc3C(N)=O)n2)cc1OC,,-6.41%
Cc1nc(N)sc1-c1ccnc(Nc2ccc(N3CCOCC3)cc2)n1,3.43 µM (active),
CC(=O)OC12COC1CC(O)C1(C)C(=O)C(O)C3=C(C)C(OC(=O)C(O)C(NC(=O)OC(C)(C)C)c4ccccc4)CC(O)(C(OC(=O)c4ccccc4)C21)C3(C)C (centres undefined),,17.5%
COc1cccc2c1C(=O)c1c(O)c3c(c(O)c1C2=O)C[C@@](O)(C(=O)CO)C[C@@H]3O[C@H]1C[C@H](N)[C@H](O[C@@H]2CCCCO2)[C@H](C)O1,9.68 µM (active),
COc1cc2c(cc1-c1c(C)noc1C)ncc1[nH]c(=O)n(C(C)c3ccccn3)c12 (centres undefined),1.09 µM (active),
COc1cc2c(Oc3ccc(-c4cnc(Nc5ccc(F)cc5)n(C)c4=O)cc3F)ccnc2cc1OCCCN1CCOCC1,19.3 µM (active),
C=CC(=O)Nc1cccc(Oc2nc(Nc3ccc(N4CCN(C)CC4)cc3)ncc2Cl)c1,19.3 µM (active),
CCn1c(-c2nonc2N)nc2c(C#CC(C)(C)O)ncc(OCC3CCCNC3)c21 (centres undefined),24.3 µM (active),
Cn1cnc2c(F)c(Nc3ccc(Br)cc3Cl)c(C(=O)NOCCO)cc21,,-18.7%
